LANA-H2B inh = blockers of LANA interaction with H2A/H2B – biochemical, FP readout, HTS, primary screen; Protein LANA1 (Human herpesvirus 8 type P (isolate GK18)), Q9QR71; cell-free LANA-H2A/H2B peptide, fluorescence polarization; inhibition, % (no concentration beside the values); 320,000 tested, 0.6% active; AID 2629, 2010; in the data active = inhibition mostly above about 10%, no sharp cut-off; inactive = mostly below about 6.7%
HDAC3 inh = HDAC3 deacetylase inhibitors, primary screen, biochemical, fluorescence, cell-free homogeneous. recombinant HDAC3, fluorogenic peptide/trypsin coupled. 320,000 tested, 0.15% active. inhibition, % at 8.3 µM. Histone deacetylase 3 (Homo sapiens), O15379; in the data active = inhibition above about 26%, passing the limit was not always enough
GRK2 inh = compounds blocking aptamer binding on GRK2 – biochemical, human GRK2, bead flow cytometry, HTS, primary screen; FAM-aptamer displacement from GRK2; inhibition of aptamer binding, % at 10 µM; 330,000 tested, 0.59% active;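 active = inhibition of aptamer binding above 40%, roughly 3 SD of noise, on plates passing a quality check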;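 also: median bead fluorescence of bound FAM aptamer so fluorescent compounds give negative values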
Pemphigus Ab inh = inhibitors of pemphigus antibody binding to DSG3, primary screen, biochemical, bead-based, flow cytometry, scFv-GFP; DSG3-coupled beads, scFv-anti-DSG3-GFP binding; stronger effect = lower value; AID 588358, 2011; Desmoglein-3 (Homo sapiens), P32926; 310,000 tested, 0.48% active; binding (percent of control), % at 10 µM;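 active = binding more than 3 SD below its plate's average and above zero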;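 also: hits lower antibody fragment binding to DSG3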
PKD1 kinase inh = inhibitors of human PKD1 kinase, biochemical, fluorescence polarization. Serine/threonine-protein kinase D1 (Homo sapiens), Q15139. PKD1 kinase fluorescence polarization assay. inhibition, % (test concentration not listed). 200,000 tested, 0.056% active. AID 797, 2007
VLA-4 inh = inhibition in human VLA-4 binding assay, primary screen, VLA-4 allosteric modulator project, MLPCN library, flow cytometry, VLA-4 expressing cells | 330,000 tested, 0.2% active | ligand binding flow cytometry | inhibition, % (about 7 µM as worked out from the volumes in the protocol) | Integrin alpha-4 (Homo sapiens), P13612
The depositor's hits bear a star; nt = no result shown. A selection: hits, their analogues and other compounds. The true share with any hit is near 1.8%. Rule as the data show it, unless noted: active = inhibition above about 50%; inactive = the rest.

SMILES | LANA-H2B inh | HDAC3 inh | GRK2 inh | Pemphigus Ab inh | PKD1 kinase inh | VLA-4 inh
C=CCN(c1ccccc1C(=O)O)S(=O)(=O)c1ccc(C)cc1 | 3 | 1 | 0 | 104 | 0 | -6
O=C(Nc1ccccc1)OCCOc1ccccc1 | -8 | -1 | 3 | 91 | -1 | 1
COc1ccc(C(=O)N2CC3(CC(c4cccc(NC(=O)CC(c5ccccc5)c5ccccc5)c4)=NO3)C[C@H]2C(N)=O)cc1 (some centres undefined) | -9 | -4 | 6 | 102 | nt | -8
COC(=O)CCC(=O)Nc1sc(Cc2ccccc2)c(C)c1C(N)=O | 22* | 1 | 1 | 84 | -8 | 6
Cc1ccc(NC(=O)CN2C(=O)N/C(=C/c3cc(C)n(-c4ccc(C(=O)O)cc4)c3C)C2=O)cc1 | nt | nt | nt | 101 | -5 | nt
CC(C)(C)c1ccc(C(=O)NC(=S)NCc2cccnc2)cc1 | 1 | 5 | 0 | 108 | 6 | 15
Cc1ccccc1NC(=O)N1c2ccccc2CC1C (centres undefined) | 54* | 5 | 0 | 93 | -2 | 0
O=C(CCCN1C(=O)c2cccc3cccc(c23)C1=O)N1CCN(c2ccccc2O)CC1 | 0 | -5 | 0 | 100 | -19 | -2
COCCNCCCOc1ccc(Br)cc1Cl | -4 | -3 | 1 | 58 | -7 | 6
Cc1ccc([C@H]2C[C@@H](n3cc(COC(=O)c4ccccc4)nn3)[C@H](O)CN2C(=O)c2cccs2)cc1 | nt | nt | nt | 104 | nt | nt
CCOc1ccc(N(CC(=O)Nc2cc(C)cc(C)c2)S(C)(=O)=O)cc1 | 0 | nt | 0 | 103 | nt | 4
CCOC(=O)C1=NN(C(C)=O)C2(CC(=O)N(c3cc(C)cc(C)c3)C2=O)C1 (centres undefined) | -2 | -10 | 100* | 93 | -5 | 9
CCCC(=O)Nc1nc2ccc(OCC)cc2s1 | 4 | -4 | 1 | 98 | -15 | 5
CCOC(=O)c1cc(OC(=O)c2ccccc2Br)n(-c2ccccc2)n1 | 17* | 1 | 0 | 106 | -5 | 11
COc1ccc(NC(=O)/C(C#N)=C/c2ccc(Br)o2)cc1 | -2 | 6 | 67* | 95 | 3 | 1
CCCCCCCCCCCCCCCC[N+](C)(C)CCN(Cc1ccc(OC)cc1)c1ncccn1 | -12 | 63* | 0 | 118 | nt | 27
O=c1[nH]c(=O)c2nc3c4ccccc4c4ccccc4c3nc2[nH]1 | 4 | -13 | 1 | 29* | -3 | -3
O=C(Nc1ncccc1O)c1ccc(Oc2ccccc2)cc1 | 2 | 56* | 0 | 97 | nt | 9
CC1CCN(C(=O)CSc2nc(N)c(NC(=O)c3ccccc3)c(=O)[nH]2)CC1 | 48* | -5 | 3 | 114 | nt | 25
O=C(CN1CCCN(Cc2ccc(F)cc2Cl)C1=O)NCc1ccccc1 | 3 | -3 | 2 | 97 | -5 | -1
CCN(CC)S(=O)(=O)c1ccc(N2CCOCC2)c(NC(=O)Cc2ccc(Cl)cc2)c1 | -7 | -9 | 0 | 87 | 7 | 8
O=[N+]([O-])c1ccc(CSc2ccc(-c3ccccn3)nn2)cc1 | -1 | 3 | 7 | 83* | 7 | -4
CN1CCN(Cc2nc3ccccc3c(=O)n2Cc2nc(-c3ccc([N+](=O)[O-])cc3)cs2)CC1 | 3 | 5 | 0 | -160* | -3 | -23
O=C(CN(C(=O)CCC(=O)Nc1nccs1)C1CCCC1)NCc1ccc2c(c1)OCO2 | 0 | 14 | 0 | 101 | -8 | 25
O=C(Nc1nc(-c2ccc(S(=O)(=O)N3CCCCCC3)cc2)cs1)c1ccccc1 | -3 | 0 | 3 | nt | 10 | -7
O=C(COc1ccc(S(=O)(=O)N2CCCCC2)cc1)NCc1ccncc1 | 1 | -7 | 1 | 61* | -4 | -2
O=C1c2ccccc2-c2onc3ccc(N4CCCC4)c1c23 | nt | nt | nt | 47* | 2 | nt
CN(C)S(=O)(=O)c1ccc(Cl)c(NC(=O)COC(=O)[C@@H]2CCCN2C(=O)c2cccs2)c1 | -2 | -12 | 0 | 99 | -3 | -17

Screens from PubChem BioAssay.
